Source: PubChem BioAssay AID588727 (Southern Research Specialized Biocontainment Screening …, 2011)
Screen size: about 350,000 compounds; about 450 (0.13%) were called active. The rule behind the calls is not given here. A selection follows. Results with a measured potency or affinity are listed apart. Where a SMILES comes first, the peptide text is derived from it. [ ]: non-standard residue; d: D form.

Assay: inhibitors of VEEV TC-83 cytopathic effect, confirmation, Vero cells (AID 588727)
Details: VEEV TC-83 cytopathic effect inhibition, at 20 µM
[1] = stronger effect = higher value unless noted
[2] = measured here: 10K pilot screen inhibition, stronger effect = higher value

Compound: CCn1nnnc1SCC(=O)N1CCOCC1
- inhibition [1]: 0.74% (inactive)

Compound: COc1ccc(N2CC(C(=O)N/N=C/c3cc([N+](=O)[O-])ccc3O)CC2=O)cc1 (stereo not drawn)
- inhibition [1]: 2.03% (inactive)

Compound: CCC(C)[C@@H]1NC(=O)N(CCCN2CCCC2=O)C1=O (stereo partly drawn)
- inhibition [1]: 2.56% (inactive)

Compound: CC[C@H](C)[C@@H]1NC(=O)[C@H]([C@@H](C)CC)NC(=O)[C@@H](CC(C)C)NC(=O)[C@H](Cc2ccccc2)NC(=O)[C@H](Cc2ccccc2)NC(=O)[C@@H]2CCCN2C(=O)[C@@H]2CCCN2C(=O)[C@H](C(C)C)NC(=O)[C@H](CC(C)C)NC1=O (cyclo(FF[dL]IILVPP))
- inhibition [1]: inactive

Compound: Cc1ccccc1NC(=O)NCCCN1CCN(C)CC1
- inhibition [1]: 0.45% (inactive)

Compound: Cc1ccccc1NC(=O)NCCN1CC1
- inhibition [1]: inactive

Compound: CC(NC(=O)c1cccc(S(=O)(=O)N(C)c2ccccc2)c1)c1cccnc1 (stereo not drawn)
- inhibition [1]: 1.03% (inactive)

Compound: C[N+]1(CCCCSc2ccc(O)cc2)CCCCC1
- inhibition [1]: inactive

Compound: Cc1ccc(NC(=O)CSc2ccc(-c3ccccn3)nn2)cc1
- inhibition [1]: 0.64% (inactive)

Compound: O=C(CSc1nnc2ccccn12)Nc1ncc(Cl)cc1Cl
- inhibition [1]: 3.72% (inactive)

Compound: CC(C)(C)NC(=O)CSc1nc2ccccc2n1-c1ccccc1
- inhibition [1]: 7.16% (inactive)

Compound: CC(C)NC(=O)CSc1nc2ccccc2n1-c1ccccc1
- inhibition [1]: 3.21% (inactive)

Compound: Cc1ccc(-n2c(SCC(=O)Nc3cccc(S(N)(=O)=O)c3)nc3ccccc32)cc1
- inhibition [1]: 2.21% (inactive)

Compound: Cn1nnnc1SCC(=O)Nc1ncc(Cl)cc1Cl
- inhibition [1]: 2.56% (inactive)

Compound: Cc1nnc(SCC(=O)Nc2ncc(Cl)cc2Cl)n1Cc1ccccc1
- inhibition [1]: 1.6% (inactive)

Compound: CC(C)c1ccc(-c2cc(C(=O)N3N=C(C(F)F)CC3(O)C(F)F)c3ccccc3n2)cc1 (stereo not drawn)
- inhibition [1]: inactive

Compound: O=C1CCC(C(=O)N2CCCCO2)CN1CCc1ccccc1 (stereo not drawn)
- inhibition [1]: 2.16% (inactive)

Compound: COc1ccc(C2CN=NC2C(=O)c2ccccc2)cc1 (stereo not drawn)
- inhibition [1]: 0.98% (inactive)

Compound: Cc1ccc(/C=N/n2c(-c3cccnc3)n[nH]c2=S)o1
- inhibition [1]: 0.4% (inactive)

Compound: CC(=O)Nc1ccc(S(=O)(=O)NC2=NCN(c3cccc([N+](=O)[O-])c3)CN2)cc1
- inhibition [1]: 0.07% (inactive)

Compound: Cc1nn(-c2ccccc2)c2c1C1(C(=O)Nc3ccccc31)N1C(=N2)Sc2ccccc21 (stereo not drawn)
- inhibition [1]: 1.86% (inactive)

Compound: CCCCCc1ccc(-c2nnc(N)s2)cc1
- inhibition [1]: 2.86% (inactive)

Compound: CC1=Nc2cc(C(=O)O)ccc2Sc2c(C)ccc(C)c21
- inhibition [1]: 0.43% (inactive)

Compound: CC1=Nc2cc(C(=O)N3CCCC3)ccc2Sc2ccc(C)cc21
- inhibition [1]: 1.14% (inactive)

Compound: CCOc1ccc(CCNC(=O)CCS(=O)(=O)c2ccc(OC)cc2)cc1OCC
- inhibition [1]: 0.09% (inactive)

Compound: O=C(Cn1ncc2c([nH]c3ccccc32)c1=O)NCCc1ccc(Cl)cc1
- inhibition [1]: 1.06% (inactive)

Compound: CCN(CC)c1ccc(-n2cc3c(=O)n(C)c(=O)n(C)c3c2)cc1
- inhibition [1]: 5.43% (inactive)

Compound: Cc1ccc(C)c(NC(=O)c2ccc3ccccc3n2)c1
- inhibition [1]: 4.34% (inactive)

Compound: CNC(=O)Nc1ccc(C(=O)N/N=C\C23CC[C@@H](O)CC2(O)CC[C@@H]2[C@@H]3CCC3(C)C(C4=CC(=O)OC4)CCC23O)cc1 (stereo partly drawn)
- inhibition [1]: 3.29% (inactive)

Compound: CC(=O)OCC(=O)C1(O)CCC2C3CC(C)C4=CC(=O)CCC4(C)C3C(O)CC21C (stereo not drawn)
- inhibition [1]: 2.53% (inactive)

Compound: C[C@@H]1O[C@@H](O[C@@H]2C=C3CCC4C(CC[C@]5(C)[C@@H](c6ccc(=O)oc6)CC[C@]45O)[C@@]3(C)CC2)[C@H](O)[C@H](O)[C@H]1O (stereo partly drawn)
- inhibition [1]: 23.8% (inactive)

Compound: CCCOC1(NC(=O)c2ccccc2)C(C)=CC(=O)C=C1C
- inhibition [1]: inactive

Compound: CC1CC(C)CN(S(=O)(=O)c2ccc(C(=O)N3CCN(c4ccccc4)CC3)cc2)C1 (stereo not drawn)
- inhibition [1]: 1.42% (inactive)

Compound: CCOc1ccc(NS(=O)(=O)c2ccc(C(=O)N(C)CC(=O)Nc3ccc(OC)cc3)cc2)cc1
- inhibition [1]: 4.36% (inactive)

Compound: Cc1ccc(-n2c(SCC(=O)O)nc3sc4c(c3c2=O)CC(C)(C)SC4)cc1
- inhibition [1]: 0.39% (inactive)

Compound: CCN1C(=O)/C(=C/c2cn(-c3ccccc3)nc2-c2cccnc2)SC1=S
- inhibition [1]: 0.65% (inactive)

Compound: O=C(CCCc1cccs1)Nc1nc2c(s1)CCCC2
- inhibition [1]: 5.78% (inactive)

Compound: CC1CCc2nc(NC(=O)Cc3cccs3)sc2C1 (stereo not drawn)
- inhibition [1]: 4.77% (inactive)

Compound: COc1ccc(OCC(=O)Nc2nc3c(s2)CCCC3)cc1
- inhibition [1]: 5.92% (inactive)

Compound: O=C(COc1ccccc1)Nc1nc2c(s1)CCCC2
- inhibition [1]: 3.03% (inactive)

Compound: CCOC1CCCC(n2cnc3c(=S)nc[nH]c32)O1 (stereo not drawn)
- inhibition [1]: 2.72% (inactive)

Compound: CCCC(=O)Nc1ccc(NC(=O)c2cccc(OC)c2)cn1
- inhibition [1]: 0.41% (inactive)

Compound: COc1ccccc1CCC(=O)OCC(=O)NC1CC1
- inhibition [1]: 2.29% (inactive)

Compound: CCN(CC)S(=O)(=O)c1ccc(C2=NOC3(C2)N(C)c2ccccc2C3(C)C)cc1 (stereo not drawn)
- inhibition [1]: 8.77% (inactive)

Compound: CC1=NOC2(C1)N(C)c1ccccc1C2(C)C (stereo not drawn)
- inhibition [1]: 0.08% (inactive)

Compound: CCn1c(SCC(=O)OC)nnc1-c1ccncc1
- inhibition [1]: 0.14% (inactive)

Compound: COc1cccc(CC(=O)OCC(=O)NC(C)c2ccc(F)cc2)c1 (stereo not drawn)
- inhibition [1]: 4.67% (inactive)

Compound: Cc1cc(-c2nnc(SCCC(=O)Nc3ccccc3)o2)no1
- inhibition [1]: 0.79% (inactive)

Compound: O=C(CSc1nnnn1C1CC1)Nc1ccc(S(=O)(=O)N2CCOCC2)cc1
- inhibition [1]: 1.19% (inactive)

Compound: CN(C)c1ccc(/C=C/c2c([N+](=O)[O-])c(=O)n(C)c(=O)n2C)cc1
- inhibition [1]: 0.74% (inactive)

Compound: COc1ccc(/C=C/c2c([N+](=O)[O-])c(=O)n(C)c(=O)n2C)cc1
- inhibition [1]: 0.41% (inactive)

Compound: Cc1ccc(S(=O)(=O)Nc2cccc(C(=O)N3CCOCC3)c2)cc1
- inhibition [1]: inactive

Compound: Cc1cc(C)cc(NC(=O)CSc2nc3ccccc3nc2N2CCCCC2)c1
- inhibition (stronger effect = higher value): 3.44% (inactive)
- inhibition [2]: 1.42%

Compound: Cc1cc(C)cc(NC(=O)CSc2nc3ccccc3nc2N2CCCC2)c1
- inhibition (stronger effect = higher value): 4.9% (inactive)
- inhibition [2]: 0.985%

Compound: CCc1ccc(C(C(=O)NC2CCCC2)N(C(=O)c2csnn2)C2CC2)cc1 (stereo not drawn)
- inhibition [1]: 0.43% (inactive)

Compound: CCN(CC)S(=O)(=O)c1ccc(OC)c(NS(=O)(=O)c2ccc(F)cc2)c1
- inhibition [1]: inactive
